# Data from PubChem BioAssay (EPA / NIEHS).
# Records with an inconclusive call do not appear. The source holds several records for some structures; these can differ, active in one and inactive in another. Calls of active or inactive are those of the source. Rule for the calls: active = hit-call score of the fitted dose curve at least 0.9, where 1 is the maximum; inconclusive = response in the unintended direction; inactive = score below 0.9.
# Legend:
# [1] = ATG_XTT_Cytotoxicity: Cytotoxicity Assessment in the Attagene TRANS-FACTORIAL HepG2 Assay (AID 2283584);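 for AC50: XTT signal for cell number as viability in transfected HepG2 cells; cells exposed to compound for 24 h before reading; active means loss of viability signal versus DMSO baseline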
# Summary of the method: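 24 h chemical exposure of reporter-transfected HepG2; XTT signal loss vs DMSO indicates cytotoxicity.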
# [2] = TOX21_p53_BLA_p2_viability: Viability Assessment in the Tox21 HCT-116 p53 Agonism Beta-lactamase Assay, Phase 2 (AID 2283591);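 note: compound exposure lasted 16 h at 37 °C; actives lower the ATP signal meaning cytotoxicity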
# Summary of the method: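 HCT116 p53-bla cells, 4000/well, dosed after 5 h plating (217-fold dilution of DMSO stocks) and incubated 16 h at 37C. Viability taken as cellular ATP by CellTiter-Glo luminescence after 30 min RT; signal loss marks cytotoxicity.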
# [3] = molecular target: Cellular tumor antigen p53 (Homo sapiens) (UniProt P04637); assay: TOX21_p53_BLA_p2_ratio: Tox21 HCT-116 p53 Agonism Beta-lactamase Assay, Ratio, Phase 2 (AID 2283592)
# Summary of the method: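 Human colon HCT116 cells with an inducible p53 beta-lactamase reporter are exposed to test chemicals for 16 h at 37C. Reporter induction is read as the 460/530 nm emission ratio after CCF4-AM loading, normalized to DMSO.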
# [4] = TOX21_p53_BLA_p3_viability: Viability Assessment in the Tox21 HCT-116 p53 Agonism Beta-lactamase Assay, Phase 3 (AID 2283593);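 note: cells exposed to compound for 16 h before reading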
# Summary of the method: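 HCT116 cells, 4000/well, dosed 5 h after plating by pin transfer (217-fold dilution from DMSO stock) and incubated 16 h at 37C, 5% CO2. Viability read as ATP luminescence with CellTiter-Glo after 30 min at room temperature.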
# [5] = molecular target: Cellular tumor antigen p53 (Homo sapiens) (UniProt P04637); assay: TOX21_p53_BLA_p3_ratio: Tox21 HCT-116 p53 Agonism Beta-lactamase Assay, Ratio, Phase 3 (AID 2283596)
# Summary of the method: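 HCT116 p53-bla cells (4000/well) given compound in DMSO (217-fold dilution) after 5 h, incubated 16 h at 37C. CCF4-AM substrate 2 h at room temperature; 460/530 nm emission ratio, gain fitted against DMSO.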
# [6] = TOX21_p53_BLA_p4_viability: Viability Assessment in the Tox21 HCT-116 p53 Agonism Beta-lactamase Assay, Phase 4 (AID 2283597);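 note: hits lower the luminescence signal meaning cytotoxicity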
# Summary of the method: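 Luminescent ATP readout (CellTiter-Glo, 30 min, room temperature) in the same wells as the p53 bla ratio. HCT116 cells were treated for 16 h at 37C with DMSO-dissolved compounds.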
# Chain of Cellular tumor antigen p53 (Homo sapiens) (P04637 whole entry, looked up): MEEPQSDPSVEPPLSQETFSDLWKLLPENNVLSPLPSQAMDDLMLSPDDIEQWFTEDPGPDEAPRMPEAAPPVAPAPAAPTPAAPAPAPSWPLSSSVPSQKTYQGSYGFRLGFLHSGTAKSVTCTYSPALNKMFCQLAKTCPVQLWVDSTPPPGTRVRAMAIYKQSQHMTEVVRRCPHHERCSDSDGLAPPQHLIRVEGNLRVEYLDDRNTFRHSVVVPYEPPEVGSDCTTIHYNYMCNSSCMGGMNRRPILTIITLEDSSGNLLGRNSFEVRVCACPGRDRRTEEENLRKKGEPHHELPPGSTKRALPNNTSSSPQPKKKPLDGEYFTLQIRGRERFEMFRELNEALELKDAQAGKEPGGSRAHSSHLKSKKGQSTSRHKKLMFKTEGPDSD
smiles,measurement,setting,value
CC12CCC(C1)C(C)(C)C2O (configuration not stated),outcome,[1],inactive
same,outcome,[2],inactive
same,outcome,[3],inactive
same,outcome,[4],inactive
same,outcome,[5],inactive
O=c1cc(-c2ccc(O)cc2)oc2cc(O)cc(O)c12,outcome,[1],inactive
same,outcome,[2],inactive
same,outcome,[3],inactive
CC1(C)[C@H](C=C(Cl)Cl)[C@H]1C(=O)OCc1cccc(Oc2ccccc2)c1,outcome,[1],inactive
CC(C)N(c1ccccc1)C(C)C,outcome,[1],inactive
Cc1cccc(C)c1,outcome,[1],inactive
CC1=CC(O)CC(C)(C)C1 (configuration not stated),outcome,[1],inactive
same,outcome,[2],inactive
same,outcome,[3],inactive
C=C1CC/C=C(\C)CC[C@@H]2[C@@H]1CC2(C)C,outcome,[1],inactive
same,outcome,[2],inactive
same,outcome,[3],inactive
same,outcome,[4],inactive
CCC(C)(C)c1cc(O)c(C(C)(C)CC)cc1O,outcome,[1],inactive
same,outcome,[2],inactive
same,outcome,[3],inactive
same,outcome,[4],inactive
same,outcome,[5],inactive
CC(=O)c1ccc(C)cc1,outcome,[1],inactive
NC(N)=S,outcome,[1],inactive
same,outcome,[2],inactive
same,outcome,[3],inactive
same,outcome,[4],inactive
same,outcome,[5],inactive
O=C(O)c1cccc(Cl)n1,outcome,[1],inactive
CCCCCCCCOC(=O)c1ccc(O)cc1,AC50,[1],100 µM (active)
same,outcome,[1],inactive
c1ccc2scnc2c1,outcome,[1],inactive
same,outcome,[2],inactive
same,outcome,[3],inactive
same,outcome,[4],inactive
OCC=Cc1ccccc1,outcome,[1],inactive
CC(C)(C)c1cc(CCC(=O)OCCSCCOC(=O)CCc2cc(C(C)(C)C)c(O)c(C(C)(C)C)c2)cc(C(C)(C)C)c1O,outcome,[1],inactive
NC(N)=NC(N)=NCCc1ccccc1,outcome,[1],inactive
same,outcome,[2],inactive
same,AC50,[3],20.4 µM (active)
same,outcome,[3],inactive
same,outcome,[4],inactive
same,AC50,[5],30.6 µM (active)
same,outcome,[5],inactive
Nc1ccn([C@H]2CC[C@@H](CO)O2)c(=O)n1,outcome,[1],inactive
same,outcome,[2],inactive
same,outcome,[3],inactive
same,outcome,[4],inactive
same,outcome,[5],inactive
CCC(=O)OC/C=C(\C)CCC=C(C)C,outcome,[1],inactive
CCOC(=O)CC1(C)OCC(C)O1 (configuration not stated),outcome,[1],inactive
same,outcome,[2],inactive
same,outcome,[3],inactive
same,outcome,[4],inactive
O=C1CCC(=O)N1,outcome,[1],inactive
CCCCCCCCSCc1cc(C)c(O)c(CSCCCCCCCC)c1,outcome,[1],inactive
C1CCCNCC1,outcome,[1],inactive
CCCOC(=O)CC,outcome,[1],inactive
c1coc(CNc2ncnc3nc[nH]c23)c1,outcome,[1],inactive
same,outcome,[2],inactive
same,outcome,[4],inactive
CCCCCCCCCC(=O)OCC,outcome,[1],inactive
same,outcome,[2],inactive
same,outcome,[3],inactive
same,outcome,[4],inactive
same,outcome,[5],inactive
CCOC(=O)COC(=O)c1ccccc1C(=O)OCC,outcome,[1],inactive
same,outcome,[2],inactive
same,outcome,[6],inactive
CCCCCCCCCCCCCC(=O)OCC,outcome,[1],inactive
same,outcome,[2],inactive
same,outcome,[3],inactive
same,outcome,[5],inactive
same,outcome,[6],inactive
CCCCCCCOC(C)=O,outcome,[1],inactive
same,outcome,[2],inactive
same,outcome,[4],inactive
same,outcome,[6],inactive
COc1ccc(OC)cc1,outcome,[1],inactive
same,outcome,[2],inactive
same,outcome,[3],inactive
same,outcome,[4],inactive
same,outcome,[5],inactive
same,outcome,[6],inactive
O=Cc1ccccc1O,outcome,[1],inactive
same,outcome,[2],inactive
same,outcome,[3],inactive
same,outcome,[4],inactive
same,outcome,[5],inactive
C=CC(O)CCCCC (configuration not stated),outcome,[1],inactive
same,outcome,[2],inactive
same,outcome,[3],inactive
same,outcome,[4],inactive
same,outcome,[6],inactive
CCc1cccc(O)c1,outcome,[1],inactive
same,outcome,[2],inactive
same,outcome,[3],inactive
same,outcome,[5],inactive
Cc1cccc(O)c1,outcome,[1],inactive
same,outcome,[2],inactive
same,outcome,[5],inactive
same,outcome,[6],inactive
C=C(C)C(=O)OCCN(C)C,outcome,[1],inactive
same,outcome,[2],inactive
same,outcome,[4],inactive
same,outcome,[6],inactive
CCNC(=S)NCC,outcome,[1],inactive
same,outcome,[2],inactive
same,outcome,[3],inactive
same,outcome,[5],inactive
same,outcome,[6],inactive
CC(O)CNCC(C)O (configuration not stated),outcome,[1],inactive
same,outcome,[2],inactive
same,outcome,[3],inactive
same,outcome,[4],inactive
same,outcome,[5],inactive
same,outcome,[6],inactive
FC(F)(F)c1ccc(Cl)c(Cl)c1,outcome,[1],inactive
same,outcome,[2],inactive
same,outcome,[3],inactive
same,outcome,[4],inactive
same,outcome,[5],inactive
same,outcome,[6],inactive
CCCCCc1cccc(=O)o1,outcome,[1],inactive
same,outcome,[2],inactive
same,outcome,[4],inactive
same,outcome,[5],inactive
CC(=O)Nc1cc(S(=O)(=O)O)cc2cc(S(=O)(=O)O)c(N=Nc3ccccc3)c(O)c12,outcome,[1],inactive
same,outcome,[2],inactive
same,outcome,[3],inactive
same,outcome,[6],inactive
CC(CCO)CC(C)(C)C (configuration not stated),outcome,[1],inactive
same,outcome,[2],inactive
same,outcome,[3],inactive
same,outcome,[5],inactive
C=C(C)CCCC(C)CCO (configuration not stated),outcome,[1],inactive
same,outcome,[2],inactive
same,outcome,[4],inactive
Nc1cc([N+](=O)[O-])ccc1C(=O)O,outcome,[1],inactive
same,outcome,[2],inactive
same,outcome,[3],inactive
same,outcome,[5],inactive
CCCCOCCOC(=O)c1ccccc1C(=O)OCCOCCCC,outcome,[1],inactive
same,outcome,[2],inactive
same,outcome,[3],inactive
same,outcome,[4],inactive
same,outcome,[5],inactive
same,outcome,[6],inactive
[Na+],outcome,[1],inactive
same,outcome,[2],inactive
same,outcome,[3],inactive
same,outcome,[4],inactive
same,outcome,[5],inactive
Cc1cc(N)n(-c2ccccc2)n1,outcome,[1],inactive
same,outcome,[2],inactive
same,outcome,[4],inactive
CC(C)OB(OC(C)C)OC(C)C,outcome,[1],inactive
same,outcome,[2],inactive
same,outcome,[3],inactive
same,outcome,[5],inactive
same,outcome,[6],inactive
